Source: PubChem BioAssay (several laboratories)
NTR1 agonist – NTR1 (human) agonism. P30989. NTR1-U2OS beta-arrestin-GFP spot imaging, agonist mode. activation, % at 20 µM. 330,000 compounds, 0.17% hits;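 active = activation at or above 40% of the spot to cytoplasm intensity ratio, with at least 20 cells analyzed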;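 also: 0% = DMSO without peptide and 100% = 100 nM NTR1 peptide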
ALR inh – human ALR oxidase inhibition via reduced H2O2; P55789; purified ALR, DTT oxidation, H2O2 HRP-luminol luminescence; inhibition, % (concentration not given with the values); 290,000 compounds, 3.8% hits; AID 485317;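 active = mean replicate inhibition above about 79%, with every replicate also reaching it, limit read from the data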
Target sequence (P55789 whole entry, looked up): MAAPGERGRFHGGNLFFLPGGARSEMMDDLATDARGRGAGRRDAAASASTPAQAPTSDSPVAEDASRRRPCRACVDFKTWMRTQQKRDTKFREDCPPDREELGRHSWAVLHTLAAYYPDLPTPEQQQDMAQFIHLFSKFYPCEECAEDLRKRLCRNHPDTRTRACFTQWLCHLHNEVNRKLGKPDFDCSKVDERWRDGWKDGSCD
UBC9 SUMO inh – SUMOylation inhibition; HTRF SUMOylation assay, SAE1/SAE2 + UBC9, in vitro; P63279; 290,000 compounds, 0.36% hits; inhibition, % at 35 µM; in the data active = inhibition above about 50%, passing the limit was not always enough
Target sequence (P63279 whole entry, looked up): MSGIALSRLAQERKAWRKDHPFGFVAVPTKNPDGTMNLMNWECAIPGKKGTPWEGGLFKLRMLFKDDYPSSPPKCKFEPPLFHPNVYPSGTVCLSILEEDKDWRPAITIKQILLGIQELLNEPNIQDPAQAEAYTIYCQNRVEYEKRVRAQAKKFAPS
H9c2 protect – modulators protecting cardiomyocytes from myocardial damage. H9c2 cardiomyocytes, H2O2 injury protection, ATPLite, 2 h. protection from H2O2 cell death, % at 20 µM. 360,000 compounds, 0.63% hits. AID 588492;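 active = compounds giving at least 50% protection of heart cells from peroxide-induced death in the single-dose screen, raw or plate-pattern-corrected value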;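 also: 0% = DMSO wells with peroxide and 100% = DMSO wells without peroxide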
An asterisk follows results filed as active. Most compounds without a hit are left out; they make up all but 3.9% or so of the library.

`NS(=O)(=O)c1ccc(NC(=S)NNC(=O)c2ccc(Br)o2)cc1` gave NTR1 agonist -0.6, ALR inh 94.9*, UBC9 SUMO inh -6.4 and H9c2 protect -1.1.
O=C1CCc2cc(S(=O)(=O)NCc3ccccc3Cl)ccc2N1 was read as NTR1 agonist -0.1, ALR inh 7.6 and H9c2 protect -4.1.
CC(C)(C)C(=O)N1CCc2cc(-c3csc(N)n3)ccc21 was read as NTR1 agonist 0.6, ALR inh 99.1*, UBC9 SUMO inh 2.0 and H9c2 protect -32.5.
Screening O=C(Oc1ccccc1)c1cc(O)c(O)c(O)c1 returned H9c2 protect 74.8*.
For Cc1ccc(C)c(Cn2cnc3c(cnn3C(C)(C)C)c2=O)c1 the results were NTR1 agonist 1.4, ALR inh -3.7, UBC9 SUMO inh -1.6 and H9c2 protect -18.7.
For O=C1c2ccccc2C(=O)c2c(O)c(O)cc(O)c21 the results were NTR1 agonist -3.0 and H9c2 protect -9.6.
`CCOC(=O)N1CCN(C(=O)CSCc2ccccc2C)CC1` gave NTR1 agonist -0.9, ALR inh 4.4, UBC9 SUMO inh 20.1 and H9c2 protect 6.7.
Screening COc1ccccc1NC(=O)CSC(N)=O returned NTR1 agonist -0.3, ALR inh 99.3*, UBC9 SUMO inh 16.4 and H9c2 protect 2.0.
`CC(=O)N1CCN=C1SCc1ccc(F)cc1` gave NTR1 agonist -1.6, ALR inh 99.1*, UBC9 SUMO inh 6.8 and H9c2 protect 4.8.
For CC(=O)/C(=N\Nc1cccc(Cl)c1)Sc1cccc2cccnc12 the results were NTR1 agonist 10.3, ALR inh -3.5, UBC9 SUMO inh 5.5 and H9c2 protect -4.0.
For CC(=O)Nc1ccc(S[C@@H](CCN2CC[C@H](C(C)(C)C)CCC2=O)c2ccccc2)cc1 the results were NTR1 agonist 4.6, ALR inh 97.1* and H9c2 protect 5.6.
For CC(=O)NNC(=S)NC(=O)c1ccc(C)cc1 the results were NTR1 agonist -0.7, UBC9 SUMO inh 2.9 and H9c2 protect -2.4.
For O=C(O)CCCCCNc1nc(=S)[nH]c2ccccc12 the results were NTR1 agonist -2.8, ALR inh 82.3*, UBC9 SUMO inh -9.0 and H9c2 protect -1.0.
O=C(O)COc1ccccc1Cc1ccccc1 was read as NTR1 agonist -0.7, ALR inh -8.3, UBC9 SUMO inh 24.2 and H9c2 protect -9.4.
CCn1c(NC(=O)c2ccc(C)cc2)c2ccccc2nc1=O was read as NTR1 agonist 0.3, ALR inh 95.4*, UBC9 SUMO inh -0.3 and H9c2 protect 10.7.
For CC(C)=C1SC(N2CCN(c3ccc(Cl)cc3)CC2)=NC1=O the results were NTR1 agonist 2.7, ALR inh 4.3, UBC9 SUMO inh 6.2 and H9c2 protect -5.9.
`COc1ccc(NC(=O)CSCC(=O)N2CCCc3ccccc32)cc1` gave NTR1 agonist 0.2, ALR inh 89.9* and H9c2 protect 2.7.
Screening Cc1ccc(C(=O)Nc2ccc(N3CCCC3)cc2)c(C)c1 returned NTR1 agonist 4.3, ALR inh 1.9, UBC9 SUMO inh -0.8 and H9c2 protect -3.3.
CCOC(=O)NNc1ccc2nonc2c1[N+](=O)[O-] was read as NTR1 agonist -1.3, ALR inh -21.4 and UBC9 SUMO inh 77.2*.
Screening CC(=O)N1CCN=C1SCc1cccc(Cl)c1 returned NTR1 agonist 0.7, ALR inh 99.6*, UBC9 SUMO inh 10.1 and H9c2 protect 6.0.
Screening Cc1ccccc1Nc1nc(CSc2nnnn2-c2ccccc2)cs1 returned NTR1 agonist 2.7, ALR inh 97.7*, UBC9 SUMO inh -4.3 and H9c2 protect -1.6.
`O=C(CC(=O)NCc1ccc(Cl)cc1)NCc1ccc(Cl)cc1` gave NTR1 agonist 0.1, ALR inh -7.0, UBC9 SUMO inh 8.1 and H9c2 protect 0.1.
Screening COc1ccc(C(C)=O)cc1CSc1ccc(S(=O)(=O)N2CCOCC2)cn1 returned NTR1 agonist 1.8 and H9c2 protect 22.0.
